Results from ChEMBL document CHEMBL3988442, “University of Dundee, Small-Polar-MMV Screening Library” (2021).
In all, about 48,000 compounds went through this assay and about 13,000 (27%) showed an effect of 50% or more. The list shows a part of the results.

tested on: Wolbachia pipientis; test: Anti-Wolbachia Cell-Based Screen; type: functional; set-up: scale not given: in the data most compounds retested in dose-response had high values; details: 5 µM

Row | Compound | Percent Effect [%]
1 | CCc1cccc(CC)c1NC(=O)c1ccccc1N(C)S(C)(=O)=O | 109.8
2 | O=C1CNc2ncnc(Nc3cccc(Cn4cccn4)c3)c2N1 | 129.6
3 | CCCc1nc(C(=O)N2CCN(S(=O)(=O)CC)CC2)cs1 | 13.9
4 | CC(O)CN1CCC(CNCc2cccc(C(N)=O)c2)CC1 (centres undefined) | 1.784
5 | CC(C)[C@@H]1CN(Cc2cnc(C3CCCCC3)nc2)C[C@H]1N(C)C | -9.184
6 | Cc1cnn(CC2CN(Cc3cccc(C(N)=O)c3)CCO2)c1 (centres undefined) | 99.45
7 | CC(NCCN1CCN(C(=O)C2CCCC2)CC1)c1nccs1 (centres undefined) | 4.028
8 | c1ccc(COCCN2CCc3[nH]cnc3C2c2ccoc2)cc1 (centres undefined) | 3.153
9 | Cc1nc(C2CCCN2C(=O)CCn2cncn2)no1 (centres undefined) | 102.5
10 | CC(C)(C(=O)NCc1n[nH]c(=O)[nH]1)c1ccc(F)cc1 | 1.866
11 | N#Cc1cc(S(N)(=O)=O)ccc1NC1CCc2ccc(F)cc21 (centres undefined) | -1.199
12 | CNc1cc(-c2nc(CCN3CCCC3=O)no2)ccn1 | 8.6
13 | COCCN(CCOC)C(=O)c1cccc(Cn2nc(C)cc2C)c1 | -2.572
14 | Cc1ccccc1C1CCN(CCn2cc(-c3nccn3C)nn2)C1 (centres undefined) | -7.795
15 | COc1cc2c(cc1-c1nc3c(cnn3C(C)C)[nH]1)OCO2 | 0.2831
16 | Cc1cc(NCCc2nnc(N)s2)nc(-c2cccnc2)n1 | 111.6
17 | Cc1nnc2n1CCN(C(=O)c1cn(-c3ccccc3Cl)nn1)C2 | -0.6863
18 | CC(=O)N1CCN(C(=O)NCCCc2cn[nH]c2C)CC1 | -4.106
19 | O=C(c1cc2ccccc2o1)N1CCN(Cn2cc(Cl)cn2)CC1 | -7.476
20 | CC(C)c1ncc2c(n1)CN(Cc1ccc3c(c1)OCCO3)CC2 | -34.65
21 | Cc1cccc(C(=O)N2CCn3c(CN4CCN(C)CC4)cnc3C2)n1 | -13.05
22 | Cn1ncc(NC(=O)Cn2cc(-c3ccc(F)cn3)cn2)n1 | 2.479
23 | CCc1csc(CCNC(=O)C2CC(=O)N(C(C)C)C2)n1 (centres undefined) | 2.498
24 | COc1cc(C(=O)N(C)Cc2cc(C(=O)O)c(C)o2)cc(OC)c1OC | -0.7675
25 | C[S+]([O-])c1cccc(NC(=O)N(CCC#N)Cc2ccccn2)c1 (centres undefined) | -5.424
26 | Cn1ccnc1CN1CCN(Cc2cc(-c3ccccc3)no2)CC1 | 10.9

Row | Compound | Percent Effect [%]
27 | CSCCN1CCC(NC(=O)c2cccc(C3CCCNC3)c2)CC1 (centres undefined) | 92.44
28 | COCC1CC2(CCN(C(=O)c3oc4ccccc4c3C)CC2)CO1 (centres undefined) | -1.277
29 | COCc1ccc(CNC(=O)CN2CCc3ccccc32)cc1 | -11.7
30 | Cc1ccc(CC(=O)N2CCCCC2c2nc(C)cs2)cn1 (centres undefined) | 2.602
31 | O=C(NC[C@H]1CCCO1)c1ccc(S(=O)(=O)N2C[C@@H]3C[C@H]2CN3)cc1 | -5.829
32 | CN1CC(C(=O)Nc2ccc(OCC(F)(F)C(F)F)nc2)CC1=O (centres undefined) | 108
33 | Cc1ccccc1NS(=O)(=O)c1ccc(C(=O)O)cc1F | 0.9629
34 | CN(CC(O)CO)C(=O)c1coc(COc2cccc(F)c2)n1 (centres undefined) | -18.15
35 | O=C(NCC1CC1)[C@@H]1CC[C@@H]2[C@@H](CCN2Cc2ccco2)O1.O=C(O)C(F)(F)F | 95.42
36 | CC(C)Cn1cncc1CNC(=O)c1cccc(-n2cnnc2)c1 | 1.824
37 | COc1cc2nc3n(c(=O)c2cc1OC)CCN(C(C)=O)CC3 | -0.7868
38 | COCc1cn(C2CCN(C(=O)Cc3ccsc3)CC2)nn1 | -0.9661
39 | COc1cccc(C(=O)N2CCN(C(=O)CCCc3cn[nH]c3)CC2)c1 | -9.764
40 | Cc1c(C(=O)N2CCCC(n3cncn3)C2)cnn1C (centres undefined) | 111.3
41 | CN(C)C(=O)CCC[S+]([O-])Cc1ccc(Cl)c(Cl)c1 (centres undefined) | -0.5151
42 | O=C(O)C(F)(F)F.O=C1NC2(CCN(CCO)CC2)CC1c1ccccc1 (centres undefined) | -11.42
43 | COc1ccccc1N1CCN(c2nc(N)nc3[nH]cnc23)CC1 | 106.2
44 | CC(C)(C)N1CCN(C(=O)Nc2cc(C(F)(F)F)c[nH]c2=O)CC1 | 82.7
45 | O=C(Nc1nnc(C2CC2)s1)NC1CCOc2ccccc21 (centres undefined) | -5.522
46 | O=C(c1nc2c(s1)CCCN2CC1CC1)N1CCOCC1 | 13.28
47 | COc1ccc(CNC[C@H]2COCc3nc4cc(F)ccc4n32)cn1 | 2.56
48 | O=C(NC(Cc1ccsc1)c1nccs1)C1CCOCC1 (centres undefined) | -7.907
49 | Cc1nc(Nc2ccc(Cl)cn2)sc1C(=O)NC(C)C | 4.933
50 | COCC(NC(=O)c1cn2ccsc2n1)c1ccnn1C (centres undefined) | 103.8
51 | Cc1cc(C)nc(N2CCCC(Cn3cc(CN(C)C)nn3)C2)n1 (centres undefined) | 5.215
52 | O=c1cc(CN(CCO)C2CC2)nc2ccccn12 | -7.428

Row | Compound | Percent Effect [%]
53 | COc1ccc(CN(C)[C@@H]2CN(C(=O)c3ccnn3C)C[C@H]2O)cc1 | 97.48
54 | CCOCc1nc(CSc2ccncc2)n(C2CCN(C)CC2)n1 | 13.12
55 | CC(C)C(=O)N1CCN(C(=O)c2cc(C(C)C)on2)[C@H]2CS(=O)(=O)C[C@H]21 | -2.919
56 | Cn1ccc(C(=O)N2CCc3[nH]nc(Nc4ccccc4)c3C2)n1 | 131.4
57 | CN(CC(=O)Nc1ccc(Br)cn1)C(=O)Cc1ccc(O)cc1 | -6.927
58 | Cc1c(Cl)cccc1S(=O)(=O)NCC(O)c1cccn1C (centres undefined) | 9.208
59 | CCN(CC)S(=O)(=O)c1csc(C(=O)N2CCC(C(N)=O)CC2)c1 | 5.806
60 | CC(C)c1nnc2n1CCN(C(=O)c1ccc(-n3cnnc3)cc1)C2 | -1.108
61 | CC(=O)N1CCCC(c2nc(N(C)C)ncc2-c2ccccc2)C1 (centres undefined) | 94.88
62 | Cn1nccc1C(=O)N1CCCC1c1ccc(C(=O)N2CCOCC2)s1 (centres undefined) | -16.33
63 | Cc1nn(C)c2ncc(S(=O)(=O)N3CCCC(C)CC3)cc12 (centres undefined) | -7.374
64 | CN(CCSc1ccccc1)C(=O)c1cn2c(n1)CNCC2 | -0.3479
65 | CCN(C(=O)CS(=O)(=O)Cc1cc(Cl)c2c(c1)OCCCO2)C1CC1 | 3.578
66 | Cn1cncc1-c1nnc([C@H]2CCN(C3CCOCC3)C2)o1 | -2.913
67 | CC(Cc1ccco1)NC(=O)NCc1ncnn1C (centres undefined) | 9.946
68 | Cc1noc([C@@H]2C[C@H]3OCC[C@H]3N(S(=O)(=O)N(C)C)C2)n1 | 112.3
69 | CCNC(=O)N1CCC(NC(=O)NCCCc2cccc(F)c2)C1 (centres undefined) | -2.549
70 | CCn1ccnc1CNCC1CCCN1c1cccnn1 (centres undefined) | -7.119
71 | CC(=O)NCCCC(=O)NC(C)c1nnc2n1CCC2 (centres undefined) | 91.49
72 | CC(C)OCCC(=O)Nc1c(-c2ccc(F)cc2)ncn1C | 6.912
73 | Cc1cc(C(=O)N2CCN(C(=O)Cc3ccccn3)CC2)c(C)s1 | 2.124
74 | CCN(CC1CN(Cc2ncc[nH]2)CCO1)c1cccnn1 (centres undefined) | 4.051
75 | CC(=O)N1CCCC1C(=O)NCCOc1ccc(C(C)C)cc1 (centres undefined) | 97.98
76 | CN1CCN(C(=O)c2cc(NC(=O)c3ccccc3)n(C)n2)CC1 | 103.5
77 | O=C(Nc1ccnc(OC2CCOC2)c1)C1CCC1 (centres undefined) | -17.8
78 | CCN1CCCC(C)(C(=O)NCCCc2nc(C)cs2)C1 (centres undefined) | -10.41

Row | Compound | Percent Effect [%]
79 | CC1(C(=O)N2CCN(c3cnccn3)CC2)CNCCO1 (centres undefined) | 114.6
80 | Cc1nc(CN2CCCC(N(C)Cc3nc(CC(C)C)no3)C2)no1 (centres undefined) | -5.621
81 | CCOc1ccc(Cl)c(C(=O)N2CCCSCC2)n1 | 87.04
82 | CC(C)c1noc(C2CCCN2C(=O)Cc2cn3ccsc3n2)n1 (centres undefined) | 5.125
83 | O=C(CCCNC(=O)NCC1CCCO1)Nc1ccc(Cl)cc1 (centres undefined) | 100.3
84 | O=C(C1CCOCC1)N1C[C@H]2CCC[C@@]2(COc2cccnc2)C1.O=C(O)C(F)(F)F | 89.34
85 | Cc1ncc(-c2ccnc(N[C@@H](C)CO)n2)c(C2CCCCC2)n1 | 99.14
86 | O=C(c1cccnc1)N1CCOC(CCCc2ccccc2)C1 (centres undefined) | 4.666
87 | Cc1nc(N2CCC(C(O)c3nccn3C)CC2)c2c(C)noc2n1 (centres undefined) | 0.7849
88 | O=C(NC1CC1)C1CN(c2nc3ccccc3s2)CCN1 (centres undefined) | -6.534
89 | CCc1cc(CNC(=O)NCC(c2ccco2)N2CCCC2)[nH]n1 (centres undefined) | -1.193
90 | COc1cc(CN(C)C(=O)NCC(=O)NC(C)C)ccc1SC | -30.2
91 | COC(=O)CCNC(=O)c1ccc(OCc2ccccc2)nc1 | 0.7688
92 | CCN1CCN(C2CCN(Cc3nnc(C4CC4)o3)CC2)C1=O | 80.84
93 | Cc1nc(C2CCCN(C(=O)c3cnn(C(C)(C)C)c3)C2)no1 (centres undefined) | 1.32
94 | CS(=O)(=O)Nc1cccc(CNC(=O)c2cccs2)c1 | 8.71
95 | CC(C)C[C@H](NC(=O)Cc1csc(-c2cccc(Cl)c2)n1)C(=O)O | 111.7
96 | Cc1csc(CNc2cccc(OCCN3CCCC3)c2)n1 | -3.385
97 | CN1CCOC(CNC(=O)Cc2ccccc2F)C1 (centres undefined) | -10.58
98 | Cc1noc(CNc2cc3c(cc2Cl)OCCCO3)n1 | 2.534
99 | CC1CCN(c2ncc3c(n2)CN(c2ccccc2)C3=O)CC1 | -3.671
100 | CC1CCCCN1c1nc2c(c(=O)[nH]1)CCN(Cc1ccccc1F)C2 (centres undefined) | 109.6
101 | Cc1ccc2[nH]c(CN(C)c3cc(CN)nc(C)n3)nc2c1 | -0.384
102 | COC(=O)c1cccn1C1CCN(C(=O)c2cc(F)ccc2F)CC1 | 16.29
103 | Cc1cnn(CCNCC(=O)NC(C)c2ccc3c(c2)OCCO3)c1 (centres undefined) | 97.89
104 | Cc1cnc(NC2CCN(CC(=O)Nc3ccccc3)CC2)nc1C | 3.522
